Measurements as given in the supplement of paper PMC13380429.

System: Vero E6 infected with SARS-CoV-2
Test: inhibition of SARS-CoV-2 cytopathic effect; higher = more antiviral protection, active = above 15
Conditions: 48 h

Measured: inhibition of SARS-CoV-2 cytopathic effect

CCN(CC)CCO[C@H]1CC[C@@]2(C)C(=CC[C@@H]3[C@@H]2CC[C@]2(C)C(=O)CC[C@@H]32)C1
active: 10000 nM 19.6%
inactive: 1 nM 1.95% | 8.33 nM 2.95% | 100 nM 1.19% | 833.33 nM 3.83%

c1ccc2c(c1)CCCc1cc(NCCN3CCOCC3)nnc1-2
inactive: 1 nM 0.07% | 8.33 nM 1.77% | 100 nM 1.8% | 833.33 nM 1.51% | 10000 nM 0.84%

CCOC(=O)C1=C[C@@H](OC(CC)CC)[C@H](NC(C)=O)[C@@H](N)C1 [oseltamivir-phosphate]
inactive: 1 nM -2.66% | 8.33 nM -6.65% | 100 nM -4.22% | 833.33 nM -6.18% | 10000 nM 0.67%

CC(C)(CO)CCCCCCC(C)(C)CO [gemcadiol]
inactive: 1 nM -2.86% | 8.33 nM -2.01% | 100 nM -1.65% | 833.33 nM -2.84% | 10000 nM -2.43%

CC[C@@H](C)c1ccc(NC(=O)Cn2cnc3c2c(=O)n(C)c(=O)n3C)cc1 (racemic)
inactive: 1 nM -0.15% | 8.33 nM 0.22% | 100 nM -1.39% | 833.33 nM -1.04% | 10000 nM 3.52%

COc1ccc(S(=O)(=O)N2CCCN(S(=O)(=O)c3ccc(OC)c(OC)c3)CC2)cc1OC
inactive: 1 nM -2.26% | 8.33 nM -1.47% | 100 nM -0.96% | 833.33 nM -5.53% | 10000 nM 6.2%

O=C1S/C(=C\c2ccc(OCc3cccc(B(O)O)c3)cc2)C(=O)N1Cc1ccc(F)cc1
inactive: 1 nM -1.35% | 8.33 nM 1.46% | 100 nM 0.45% | 833.33 nM 3.95% | 10000 nM -1.14%

Cc1ccccc1NC(=N)Nc1ccccc1C [ditolylguanidine]
inactive: 1 nM 1.39% | 8.33 nM 1.77% | 100 nM -1.06% | 833.33 nM -2.29% | 10000 nM -0.63%

CC[C@H]1OC(=O)[C@H](C)C(=O)[C@H](C)[C@@H](O[C@@H]2O[C@H](C)C[C@H](N(C)C)[C@H]2O)[C@](C)(OC)C[C@@H](C)C(=O)[C@H](C)[C@H]2N(CCCCn3cnc(-c4cccnc4)c3)C(=O)O[C@]12C [telithromycin]
inactive: 1 nM -2.13% | 8.33 nM -0.46% | 100 nM -1.7% | 833.33 nM 0.65% | 10000 nM -0.07%

CCCS(=O)(=O)Nc1ccc(F)c(C(=O)c2c[nH]c3ncc(Cl)cc23)c1F
inactive: 1 nM 0.68% | 8.33 nM 0.41% | 100 nM -0.45% | 833.33 nM 2.16% | 10000 nM 1.71%

C[C@](O)(COc1ccc(C#N)cc1)C(=O)Nc1ccc(C#N)c(C(F)(F)F)c1 [ostarine]
inactive: 1 nM -0.2% | 8.33 nM -1.03% | 100 nM 1.02% | 833.33 nM -1.16% | 10000 nM 1.37%

O=c1[nH]c(=O)n([C@H]2C[C@H](O)[C@@H](CO)O2)cc1I [idoxuridine]
inactive: 1 nM 1.04% | 8.33 nM -1.19% | 100 nM 2.65% | 833.33 nM -0.31% | 10000 nM -2.33%

Cc1cccc(/C=N/Nc2cc(N3CCOCC3)nc(OCCc3ccccn3)n2)c1
inactive: 1 nM 0.81% | 8.33 nM 1.56%
active: 100 nM 26.8% | 833.33 nM 20.4% | 10000 nM 19.1%

C[C@H](/C=C/[C@H](C)C(C)(C)O)[C@H]1CC[C@H]2/C(=C/C=C3C[C@@H](O)C[C@H](O)C3)CCC[C@]12C [paricalcitol]
inactive: 1 nM 0.83% | 8.33 nM 3.37% | 100 nM -0.2% | 833.33 nM 1.21% | 10000 nM -0.81%

C=CC(=O)Nc1cccc(C)c1Nc1ncc2cc(-c3c(Cl)c(OC)cc(OC)c3Cl)ccc2n1
inactive: 1 nM -1.66% | 8.33 nM -0.88% | 100 nM -0.76% | 833.33 nM 0.98% | 10000 nM 3.67%

CC(ONC(=O)c1cc(C(F)(F)F)cc(C(F)(F)F)c1)C(=O)Nc1ccc(Cl)cc1 (stereo not given)
inactive: 1 nM 1.52% | 8.33 nM -0.64% | 100 nM 0.05% | 833.33 nM -2.31% | 10000 nM 5.49%

COc1cc(OC)cc(C(=O)NNC(=O)Nc2cccc3ccccc23)c1
inactive: 1 nM 0.29% | 8.33 nM -2.09% | 100 nM -1.74% | 833.33 nM 2.71% | 10000 nM -1.92%

CCC(COC(=O)c1cc(OC)c(OC)c(OC)c1)(c1ccccc1)N(C)C (stereo not given) [trimebutine]
inactive: 1 nM -4.71% | 8.33 nM -2.14% | 100 nM -2.65% | 833.33 nM -0.31% | 10000 nM 2.51%

CS(=O)(=O)c1ccc(C2=C(c3ccccc3)C(=O)OC2)cc1 [rofecoxib]
inactive: 1 nM 1.64% | 8.33 nM -0.86% | 100 nM -0.87% | 833.33 nM 0.62% | 10000 nM 1.14%
